{"source": "paper PMC4336329", "about": "(PLoS ONE, 2015)", "note": "Hit rate of the full screen: of about 310,000 compounds, about 2,200 (0.71%) showed an effect of 50% or more. Effects have a minus sign here. For the sample, strong results were picked, then their nearest neighbours and some compounds at random."}
{"biological_target": "human ether-à-go-go-related gene (hERG) potassium channel (human, UniProt Q12809)", "sequence (Q12809 whole entry, looked up)": "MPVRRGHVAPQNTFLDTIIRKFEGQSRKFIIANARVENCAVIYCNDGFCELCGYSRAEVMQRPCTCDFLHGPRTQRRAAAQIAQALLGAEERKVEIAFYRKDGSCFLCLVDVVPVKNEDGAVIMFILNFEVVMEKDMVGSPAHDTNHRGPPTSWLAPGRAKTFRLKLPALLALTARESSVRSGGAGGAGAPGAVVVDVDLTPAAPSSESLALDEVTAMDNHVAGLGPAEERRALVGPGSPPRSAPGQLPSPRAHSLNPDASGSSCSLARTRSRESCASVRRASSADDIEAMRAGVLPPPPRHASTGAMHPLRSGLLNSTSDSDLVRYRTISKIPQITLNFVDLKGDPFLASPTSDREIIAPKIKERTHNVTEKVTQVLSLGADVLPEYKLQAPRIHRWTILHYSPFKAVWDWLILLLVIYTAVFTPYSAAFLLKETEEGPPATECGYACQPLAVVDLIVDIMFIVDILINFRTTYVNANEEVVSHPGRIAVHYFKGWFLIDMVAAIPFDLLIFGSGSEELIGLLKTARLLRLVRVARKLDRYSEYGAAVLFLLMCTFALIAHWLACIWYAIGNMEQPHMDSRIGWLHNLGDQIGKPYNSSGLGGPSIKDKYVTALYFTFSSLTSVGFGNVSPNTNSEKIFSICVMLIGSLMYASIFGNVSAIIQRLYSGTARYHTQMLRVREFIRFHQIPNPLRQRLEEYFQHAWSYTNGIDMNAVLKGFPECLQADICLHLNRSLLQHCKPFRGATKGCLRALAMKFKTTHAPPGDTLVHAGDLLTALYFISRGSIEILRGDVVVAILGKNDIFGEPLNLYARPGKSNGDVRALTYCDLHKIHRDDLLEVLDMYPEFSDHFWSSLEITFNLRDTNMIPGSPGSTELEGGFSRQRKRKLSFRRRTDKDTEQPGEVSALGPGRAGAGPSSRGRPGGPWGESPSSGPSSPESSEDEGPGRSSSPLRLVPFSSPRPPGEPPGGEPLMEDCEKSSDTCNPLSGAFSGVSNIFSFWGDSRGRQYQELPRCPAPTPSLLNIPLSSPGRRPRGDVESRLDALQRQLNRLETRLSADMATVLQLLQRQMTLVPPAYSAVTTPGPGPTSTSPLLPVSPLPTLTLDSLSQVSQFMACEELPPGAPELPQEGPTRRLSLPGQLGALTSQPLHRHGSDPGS", "assay": "primary screen, population patch clamp on CHO cells stably expressing hERG; higher = less effect of the substance", "experimental": "Briefly, Chinese hamster ovary (CHO) cells stably expressing the hERG channel were dislodged from tissue culture flasks and dispensed into PPC plates. […] During the recording, background leak currents were estimated by a 100 ms step to -80 mV from an initial holding potential of -70 mV and subtracted from the subsequent current measurement. The campaign was conducted in two phases using slight differences in recording protocol. In the first phase, the initial voltage pulse used a 100 ms step to -30 mV from a holding potential of -70 mV, a 2 s conditioning step to +25 mV, and a 2 s test step to -30 mV. During the second phase of the screen, the potential during the conditioning step was raised to +45 mV. In both phases of the campaign, a secondary voltage pulse was applied using the same parameters as the second phase initial pulse. The initial and secondary pulses were applied in the absence of compound, and upon application of 1 μM and 10 μM test concentrations. Small molecule effects on hERG current density were quantified by […].", "units": {"hERG current change (%, negative = inhibition) at 1uM": "%"}}
{"compound": "CC(=O)c1cccc(Nc2cc(C)nc3ccc(C)cc23)c1.Cl", "hERG current change (%, negative = inhibition) at 1uM": -13.7}
{"compound": "COc1ccc(N(CC(=O)NC2CCCCC2)S(=O)(=O)c2c(C)[nH]c(=O)[nH]c2=O)cc1", "hERG current change (%, negative = inhibition) at 1uM": 15.2}
{"compound": "CCOC(=O)C1(Cc2cccc(OC)c2)CCN(CCO)CC1", "hERG current change (%, negative = inhibition) at 1uM": 2.3}
{"compound": "O=C(CNCc1cccc2ccccc12)Nc1ccccc1[N+](=O)[O-]", "hERG current change (%, negative = inhibition) at 1uM": 1.68}
{"compound": "Cc1cccn2c(=O)c3cc(C(=O)NCc4ccco4)c(=N)n(CCOCCO)c3nc12", "hERG current change (%, negative = inhibition) at 1uM": -63.3}
{"compound": "CN1CCN(c2ccc(S(=O)(=O)N3CCCCC3)cc2NC(=O)Cc2ccc(Cl)cc2)CC1", "hERG current change (%, negative = inhibition) at 1uM": -50.6}
{"compound": "COC(=O)c1nn(-c2cccc(C(F)(F)F)c2)ccc1=O", "hERG current change (%, negative = inhibition) at 1uM": 8.73}
{"compound": "CCc1ccc2oc(-c3ccc(OC)cc3)cc(=[NH+]c3c(C)n(C)n(-c4ccccc4)c3=O)c2c1.F[B-](F)(F)F", "hERG current change (%, negative = inhibition) at 1uM": -33.7}
{"compound": "COC(=O)C1=C(O)C(C(=O)OC)C(c2ccc(C)cc2)C(C#N)(C#N)C1c1ccc(C)cc1", "note": "(stereo not shown)", "hERG current change (%, negative = inhibition) at 1uM": 6.75}
{"compound": "CCOc1ccc(CN2CCN(C3CCC3)CC2CCO)cc1", "note": "(stereo not shown)", "hERG current change (%, negative = inhibition) at 1uM": 3.11}
{"compound": "CC1(C)Cc2c(cnn2-c2ccc(F)cc2)C(NC(=O)CCn2cncn2)C1", "note": "(stereo not shown)", "hERG current change (%, negative = inhibition) at 1uM": -40.7}
{"compound": "O=C(NCc1ccccc1)C1(C(F)(F)F)C/C(=C\\CCO)CCCO1", "note": "(stereo not shown)", "hERG current change (%, negative = inhibition) at 1uM": 14.1}
{"compound": "CCCCCCCN1C(Nc2ccccc2)=NC[C@@H]1C", "hERG current change (%, negative = inhibition) at 1uM": -55.2}
{"compound": "O=C(c1ccccc1)N1CCN(c2ccccc2F)CC1", "hERG current change (%, negative = inhibition) at 1uM": 9.77}
{"compound": "COc1cccc(C(=O)N2CCN(C3CCC(c4ccccc4)CC3)CC2)c1OC.O=C(O)C(=O)O", "note": "(stereo not shown)", "hERG current change (%, negative = inhibition) at 1uM": 3.34}
{"compound": "C=CCn1c(SCC(=O)N2CCCCC2)nc(O)cc1=O", "hERG current change (%, negative = inhibition) at 1uM": 4.63}
{"compound": "Cc1[nH]c2ccc(C(=O)N3CCN(Cc4ccccc4)CC3)cc2c1C", "hERG current change (%, negative = inhibition) at 1uM": 0.829}
{"compound": "CCOc1ccc(CN2CCN(CC3=Cc4cccc(OC)c4OC3)CC2CCO)cc1", "note": "(stereo not shown)", "hERG current change (%, negative = inhibition) at 1uM": -71.4}
{"compound": "Cc1ccc(C(=O)Nc2nc3ccccc3n2CCN2CCCC2)cc1", "hERG current change (%, negative = inhibition) at 1uM": -19.5}
{"compound": "CCCCCCC(=O)Nc1ccc(Cl)cn1", "hERG current change (%, negative = inhibition) at 1uM": 12.1}
{"compound": "CCN1CCN(C(=S)c2ccc(SC)cc2)CC1", "hERG current change (%, negative = inhibition) at 1uM": -18}
{"compound": "CCOc1ccccc1NC(=S)N(CCCN1CCOCC1)Cc1cn(C)c2ccccc12", "hERG current change (%, negative = inhibition) at 1uM": 5.62}
{"compound": "N#Cc1nc(-c2ccc(Cl)cc2)oc1NCc1ccco1", "hERG current change (%, negative = inhibition) at 1uM": 18.1}
{"compound": "O=C(COC(=O)CCC(=O)c1ccc(F)cc1)Nc1nnc(-c2ccccc2)o1", "hERG current change (%, negative = inhibition) at 1uM": -0.682}
{"compound": "CCOc1ccc(C(=S)N2CCN(C)CC2)cc1", "hERG current change (%, negative = inhibition) at 1uM": -84.3}
{"compound": "COc1c(C)cc(S(=O)(=O)NCc2ccccn2)c(C)c1C", "hERG current change (%, negative = inhibition) at 1uM": 9.43}
{"compound": "Cc1c(C(=O)NCc2ccco2)oc2ccccc12", "hERG current change (%, negative = inhibition) at 1uM": 9.16}
{"compound": "S=C(N/N=C/c1cccc2ccccc12)Nc1cccc(Cl)c1", "hERG current change (%, negative = inhibition) at 1uM": 11.3}
{"compound": "CCOC(=O)c1sc(NC(=O)CCN2CCN(CC)CC2)c(C(=O)OCC)c1C", "hERG current change (%, negative = inhibition) at 1uM": -59.8}
{"compound": "O=C1CC(N2CCN(C/C=C/c3ccccc3)CC2)C(=O)N1Cc1cccs1", "note": "(stereo not shown)", "hERG current change (%, negative = inhibition) at 1uM": -50.8}
{"compound": "O=[N+]([O-])c1ccccc1/C=C\\C=N\\N1CCN(c2ccccc2)CC1", "hERG current change (%, negative = inhibition) at 1uM": -7.95}
{"compound": "O=[N+]([O-])c1ccc(-n2nncc2-c2ccc(Cl)cc2)cc1", "hERG current change (%, negative = inhibition) at 1uM": -60.4}
{"compound": "CCN(CC)CCN(Cc1cc2ccc(C)cc2[nH]c1=O)C(=O)NC1CCCCC1", "hERG current change (%, negative = inhibition) at 1uM": -23.9}
{"compound": "CC1(C)NC(=O)N(CC(=O)N2CCN(c3ccc([N+](=O)[O-])cc3)CC2)C1=O", "hERG current change (%, negative = inhibition) at 1uM": -29.1}
{"compound": "Cl.OC(COc1ccccc1)CN1CCC(Cc2ccccc2)CC1", "note": "(stereo not shown)", "hERG current change (%, negative = inhibition) at 1uM": -78}
{"compound": "Cc1ccc(-c2csc(N(CCCN(C)C)C(=O)c3ccco3)n2)cc1.Cl", "hERG current change (%, negative = inhibition) at 1uM": -36.6}
{"compound": "CCOc1ccccc1CN1CCN(Cc2ccc3cc(F)ccc3n2)CC1CCO", "note": "(stereo not shown)", "hERG current change (%, negative = inhibition) at 1uM": -44.1}
{"compound": "O=[N+]([O-])c1cccc(C(=NCc2ccccc2)NO)c1", "hERG current change (%, negative = inhibition) at 1uM": 15.5}
{"compound": "Cc1ccc(C)c2[nH]c(=O)c(CN(CCN3CCCC3)C(=O)Nc3ccc(F)cc3)cc12", "hERG current change (%, negative = inhibition) at 1uM": -76.6}
{"compound": "CC(=O)c1ccc2c(c1)OCCOCCOCCO2", "hERG current change (%, negative = inhibition) at 1uM": 12.3}
{"compound": "N=c1c(S(=O)(=O)c2ccc(Cl)cc2)cc2c(=O)n3ccccc3nc2n1CC1CCCO1", "note": "(stereo not shown)", "hERG current change (%, negative = inhibition) at 1uM": 6.52}
{"compound": "O=C(NCC(c1cccs1)N1CCOCC1)c1cc(S(=O)(=O)N2CCOCC2)c(Cl)cc1Cl", "note": "(stereo not shown)", "hERG current change (%, negative = inhibition) at 1uM": 6.08}
{"compound": "Cl.O=C(CN1CCCCC1)c1ccc(F)cc1", "hERG current change (%, negative = inhibition) at 1uM": 7.09}
{"compound": "C/C=C(\\C)C(=O)NCCN1C2=NC[C@H](C)N2C[C@@H]1Cc1ccc(OC)cc1", "hERG current change (%, negative = inhibition) at 1uM": 7.75}
{"compound": "O=C(CN1CCCC1)Nc1ccc(F)cc1", "hERG current change (%, negative = inhibition) at 1uM": 16.6}
{"compound": "Cc1cc(O)c(C(C)C)cc1NC(=O)Cn1nc(C)c2ccccc2c1=O", "hERG current change (%, negative = inhibition) at 1uM": -6.85}
{"compound": "COc1cccc(CC2(CO)CCCN(Cc3cc(F)ccc3-n3cccn3)C2)c1", "note": "(stereo not shown)", "hERG current change (%, negative = inhibition) at 1uM": -85.1}
{"compound": "CCOC(=O)N1CCC(NC(=O)C2CCCN(Cc3nc(-c4cccc(Cl)c4)oc3C)C2)CC1", "note": "(stereo not shown)", "hERG current change (%, negative = inhibition) at 1uM": -50.4}
{"compound": "S=C(Nc1ccc2snnc2c1)N1CCN(c2ccccn2)CC1", "hERG current change (%, negative = inhibition) at 1uM": 10}
{"compound": "COc1cccc(NC(=S)N(CCCN2CCCC(C)C2)Cc2cccs2)c1", "note": "(stereo not shown)", "hERG current change (%, negative = inhibition) at 1uM": -30.2}
{"compound": "NC(=O)c1ccc(NC(=O)c2cc(S(=O)(=O)N3CCCCC3)ccc2N2CCOCC2)cc1", "hERG current change (%, negative = inhibition) at 1uM": 13.4}
{"compound": "O=C(N/N=C/c1ccc2c(c1)OCO2)c1ccc(COCC(F)(F)C(F)F)cc1", "hERG current change (%, negative = inhibition) at 1uM": 9.11}
{"compound": "CCCn1c(SCC(=O)Nc2ccccc2OC)nnc1-c1ccco1", "hERG current change (%, negative = inhibition) at 1uM": -18.2}
{"compound": "COc1cccc(CNC23CC4CC(CC(C4)C2)C3)c1OCc1ccccc1.Cl", "hERG current change (%, negative = inhibition) at 1uM": 3.29}
{"compound": "CCS(=O)(=O)NC(C)c1nnc2n1-c1ccc(Br)cc1C(c1ccccc1Cl)=NC2", "note": "(stereo not shown)", "hERG current change (%, negative = inhibition) at 1uM": -4.22}
